Bioassay records as filed in PubChem.
Most compounds without a hit are left out; they make up all but 2.4% or so of the library.
M1 ag parental = M1 agonist counterscreen hit in parental CHO-K1 cells; Fluo-8 calcium fluorescence; scaled to maximal ATP response, vehicle zero; AID 602248; activation, % at 3 µM; hit rate 0.48% among 360,000; in the data active means activation above about 15%;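 further: untransfected CHO-K1 host cells lacking M1 receptor as counterscreen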
CHRM1 agonist = activates human CHRM1 receptor | activation, % at 3 µM | AID 588814 | hit rate 0.33% among 360,000 | CHO-K1 hM1, Fluo-8 calcium fluorescence, agonist mode; 0% DMSO, 100% acetylcholine EC100;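 active means activation above the run's mean compound activation plus 3 SD, cut at about 16% in these data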;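 further: peak over basal fluorescence ratio within a 140 s kinetic read after compound addition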
Target sequence (P11229 whole entry, looked up): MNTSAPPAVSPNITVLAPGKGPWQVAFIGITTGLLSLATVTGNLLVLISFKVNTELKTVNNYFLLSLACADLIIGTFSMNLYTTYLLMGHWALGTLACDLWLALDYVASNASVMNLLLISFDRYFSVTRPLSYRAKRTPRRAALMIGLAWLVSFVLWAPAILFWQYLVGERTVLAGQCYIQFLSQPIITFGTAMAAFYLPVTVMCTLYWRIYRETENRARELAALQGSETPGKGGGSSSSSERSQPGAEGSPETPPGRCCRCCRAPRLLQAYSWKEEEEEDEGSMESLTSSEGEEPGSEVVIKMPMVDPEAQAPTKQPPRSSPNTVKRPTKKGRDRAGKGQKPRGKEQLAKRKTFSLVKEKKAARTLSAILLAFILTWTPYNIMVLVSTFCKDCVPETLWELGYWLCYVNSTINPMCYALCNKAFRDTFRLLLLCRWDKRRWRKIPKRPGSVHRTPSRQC
M1 PAM parental = M1 PAM counterscreen hit in parental CHO-K1 cells; ATP EC20, Fluo-8 calcium fluorescence; 0% at ATP EC20, 100% at ATP max; activation, % at 3 µM; hit rate 0.02% among 360,000; AID 602247;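 active means activation above the run cutoff, the mean activation of all test compounds plus 3 SD, cut at about 40% in these data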;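 further: peak over basal fluorescence ratio in a 140 s read after ATP addition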
M1 PAM = human CHRM1 positive allosteric modulation; activation, % at 3 µM; AID 588819; CHO-K1 hM1, Fluo-8 calcium fluorescence, ACh EC20; 0% = ACh EC20, 100% = maximal ACh; hit rate 0.088% among 360,000; in the data active means activation above about 19%, passing the limit was not always enough
CHO-K1 Ca antag = M1 antagonist counterscreen hit in parental CHO-K1 cells. ATP-induced calcium, Fluo-8 fluorescence. inhibition, % at 3 µM. hit rate 0.6% among 360,000. AID 602250;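 active means inhibition above a per-plate cutoff, the plate's mean sample inhibition plus 3 SD, cut at about 24% in these data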
M1 antag = antagonists of human M1 muscarinic receptor. P11229. CHO-K1 hM1, Fluo-8 calcium fluorescence, ACh EC80 antagonist. inhibition, % at 3 µM. hit rate 1.3% among 360,000;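 active means percent inhibition above its own plate's cutoff, namely the mean of that plate's compound wells plus 3 SD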;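 further: peak over basal fluorescence ratio during 140 s after agonist addition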
Large screens that a line does not name were inactive.

COc1cc(/C=C2\SC(=S)N(C(C(=O)O)c3ccccc3)C2=O)ccc1O (stereo not drawn)	M1 ag parental 29.2, CHRM1 agonist 17.3
CC(=O)NCCC(=O)NCC1(N(C)Cc2ccccc2)Cc2ccccc2C1	M1 ag parental 15.6
Cc1nn(C)c(C)c1N1C(=O)c2cccc3c(N)ccc(c23)C1=O	M1 ag parental 63.0, CHRM1 agonist 90.0, CHO-K1 Ca antag 30.8, M1 antag 35.1
CCOC(=O)N1CCC(N2CCCC(CO)(Cc3cccc(Cl)c3)C2)CC1 (stereo not drawn)	M1 antag 39.4
Clc1cccc(Cc2c(C3CCCCC3)nc3ccc(Br)cn23)c1	none
COc1ccc(S(=O)(=O)N2CCC(C(=O)N[C@@H](C)C(=O)NC3CC3)CC2)cc1	none
O=C1CN(S(=O)(=O)c2cccc(C(=O)O)c2)c2ccccc2N1	none
Cc1ccc2oc(=O)c3cc(C(=O)NCCCN4CCc5ccccc5C4)sc3c2c1	M1 antag 25
S=C1NC[C@H](Cc2ccccc2)N1CC1CCN(CCCC2CCCC2)CC1	M1 antag 38.5
Cc1ccc(-c2ccc3c(c2)O[C@H](CN(C)Cc2cncnc2)[C@@H](C)CN([C@H](C)CO)S3(=O)=O)cc1	none
O=[N+]([O-])c1ccc(C=CC=Cc2ccccc2)cc1	none
COc1cc(=O)n(C)c2cc(N(C)C)ccc12	M1 PAM 20
COc1ccccc1CCN1CCCC(CN(C)CC(C)(C)CO)C1 (stereo not drawn)	M1 antag 46.7
COC(=O)c1ccsc1NC(=O)CN1CCN(c2ncccn2)CC1	CHO-K1 Ca antag 25
c1ccc(C[n+]2ccc3ccccc3c2)cc1	none
CC(=O)c1c(N2CCCC2)nc(=S)n(-c2ccccc2)c1C	M1 antag 74.8
COc1ccc(OC)c(NS(=O)(=O)c2ccc(-n3cccn3)cc2)c1	CHO-K1 Ca antag 26.2
CCCCC(=O)N1CCCC(C(=O)OCC)C1 (stereo not drawn)	CHRM1 agonist 26
Cc1c(Cc2ccccc2)c(=O)oc2cc(OC(C)C(=O)NCC3CCC(C(=O)O)CC3)c(Cl)cc12 (stereo not drawn)	none
Cc1cc(CSc2ccccc2)ccc1NC(=O)c1ccc(Cl)c([N+](=O)[O-])c1	CHO-K1 Ca antag 27.8
CCOC(=O)C1(Cc2cccc(Cl)c2)CCCN(C(=O)c2ccc(COC)s2)C1 (stereo not drawn)	none
Cc1ccc(NC(=O)C2(C)CCN2Cc2csc3ccccc23)cc1 (stereo not drawn)	M1 antag 45
O=C(Nc1ccc(OCC(F)(F)C(F)F)c(C(F)(F)F)c1)c1ccccc1O	CHO-K1 Ca antag 24.0, M1 antag 20.1
O=C(c1cccc(C(=O)N2CCN(Cc3ccccc3)CC2)c1)N1CCN(Cc2ccccc2)CC1	none
CN1CCN(CCC(=O)N2c3ccccc3Sc3ccc(C(F)(F)F)cc32)CC1	M1 antag 42
Cc1[nH]c(=O)[nH]c(=O)c1NC(=O)c1ccccc1[N+](=O)[O-]	none
C=CCN(CC=C)C(=O)C1c2ccccc2Oc2ccccc21	none
O=S(=O)(c1cccc2cnccc12)N1CCCNCC1	none
CC1(c2ccc(Cl)cc2)NC(=O)N(CC(=O)Nc2cccnc2Cl)C1=O (stereo not drawn)	M1 ag parental 17, CHRM1 agonist 22
Cc1ccc(C(=O)OCC(=O)NCCc2ccc(F)cc2)cc1S(=O)(=O)N1CCOCC1	none
Cc1cc2nc(-c3cccnc3SCC(=O)NC(C)C)[nH]c2cc1C	M1 ag parental 16
CCOC(=O)NN1C(=O)c2ccccc2NC1c1ccc(N(C)C)cc1 (stereo not drawn)	CHRM1 agonist 16.9
Cc1cnc(C(=O)N2CCCC(N3CCN(c4cccc(C(F)(F)F)c4)CC3)C2)cn1 (stereo not drawn)	none
COCCn1c(CN2CCN(c3ccccc3)CC2)nc2c1c(=O)n(C)c(=O)n2C	M1 antag 33
COc1ccc(-c2csc(C(O)c3ccc(OC)cc3)n2)cc1 (stereo not drawn)	none
CC(C)(C)OC(=O)NCc1ccc(CNC(=O)c2nc[nH]c2C(=O)NCc2ccccc2)cc1	none
CC(=O)c1cccc(NS(=O)(=O)c2ccc(NC(=O)N3CCCCC3)cc2)c1	M1 antag 36
CCCN1CCN(CCCNC(=O)c2cc3c(=O)[nH]c4ccccc4c3s2)CC1	CHRM1 agonist 21
COCCN(Cc1nc2ccccc2c(=O)[nH]1)C(=O)COc1c(C)cc(Cl)cc1C	none
COC(=O)c1cc2occc2n1Cc1nc(-c2ccccc2F)oc1C	M1 antag 53
Cc1nc2ncnn2c(N2CCN(C(c3ccccc3)c3ccccc3)CC2)c1C	none
CC(=O)Nc1ccc(NC(=O)C(C)OC(=O)c2c(NC(C)=O)sc(C)c2C)cc1 (stereo not drawn)	none
CCc1nc2ccc(C(=O)NCCc3ccccn3)cn2c1N(C)Cc1cccs1	none
O=S(=O)(c1ccc(C2CCCCC2)cc1)N1CCCC1	none
Cc1nn(C)c(C(=O)N/N=C/c2ccncc2)c1Cl	none
CCc1cc(C(=O)Cc2ccccn2)c(O)cc1O	none
CCN(Cc1ccc(C#CCCO)cc1)CC1CCCN(CCc2cccc(F)c2)C1 (stereo not drawn)	M1 antag 52
Cc1csc(NC(=O)c2ccc(Cn3nc(C)c(Br)c3C)o2)n1	M1 ag parental 17.2
O=C(Nc1cccc(S(=O)(=O)N2CCCCC2)c1)c1ccc2c(=O)n3c(nc2c1)CCCCC3	M1 antag 43
CCOC(=O)c1ccc(NC(=O)c2nc(S(=O)(=O)Cc3ccccc3)ncc2Cl)cc1	none
CCc1ccccc1NC(=O)NC1CC2CCC(C1)N2Cc1cccs1 (stereo not drawn)	M1 antag 45.0
Cc1cc(NC(=O)CSc2cc(Cl)ccc2Cl)n(-c2ccccc2)n1	CHO-K1 Ca antag 25
NC(=O)c1ccc[n+]([C@H]2O[C@@H](COP(=O)([O-])OP(=O)(O)OC[C@H]3O[C@@H](n4cnc5c(N)ncnc54)[C@H](O)[C@@H]3O)[C@H](O)[C@@H]2O)c1	M1 ag parental 26.6, CHRM1 agonist 27.4
CCCc1ccc(OCC(=O)Nc2cc(S(=O)(=O)CC)ccc2O)cc1	M1 ag parental 16.1
CCS(=O)(=O)c1nc(S(=O)(=O)c2ccc(C)cc2)c(N2CCC3(CC2)OCCO3)s1	none
CCOC(=O)c1sc(S(C)(=O)=O)c2c1CCc1conc1-2	CHO-K1 Ca antag 36
CC(=O)Nc1ccc(/C(C)=N/Nc2nc(Nc3cccc4ccccc34)nc(N3CCOCC3)n2)cc1	CHRM1 agonist 18
CN1CCC(N(C)CC(=O)Nc2ccc3c(c2)OC(F)(F)O3)CC1	M1 antag 72.4
COc1cccc(C2CC(c3cccs3)=NN2C(=O)CSC2=NN3CCCC(=O)N=C3S2)c1OC (stereo not drawn)	CHO-K1 Ca antag 24.5
O=C(NNC(=O)c1cccc2ccccc12)c1cccc(Cl)c1	none
CCCCN(C)C1=CC2=CC(=C(C#N)C#N)CCC2CC1 (stereo not drawn)	M1 ag parental 578, CHRM1 agonist 670, CHO-K1 Ca antag 92, M1 antag 101
Cc1ccc(N2CC(NC(=O)C(=O)c3c[nH]c4ccccc34)CC2=O)cc1C (stereo not drawn)	none
Cc1ccc(N=C2C(=O)Nc3ccc(C)c(Br)c32)cc1	none
